Measurements from PubChem BioAssay.
Results with a measured potency or affinity are listed apart. Records with an inconclusive call do not appear. Activity calls are given as the source filed them. Unless noted, no rule for the calls is given here.

Assays:
[1] = RMG-1 ovarian cancer cell viability loss – cherry-pick, dose response (AID 687029;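 active = signal drop whose fitted half-maximal concentration is at most twice the top valid dose, in every test run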;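 also: cells exposed to compound for 96 hours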)
[2] = IOSE-T80 viability loss, PAX8-independent line – cell-based, cherry-pick, selectivity assay for PAX8 inhibitor project, dose response (AID 687032;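 active = fitted half-maximal concentration for viability loss no higher than twice the top valid dose, in every repeat run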;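 also: cells exposed to compound for 96 h before reading; 0% = neutral control wells and -100% = 2 µM mitoxantrone kill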)
[3] = CMV-driven luciferase expression suppression in HEK293 – cell-based, luminescence, dry powder, counter-screen for Pax8 inhibitor project, dose response (AID 743020;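 active = signal-lowering compounds whose fitted half-maximal concentration is at or below twice the top tested dose in every run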;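 also: HEK293 cells stably expressing the CMV luciferase reporter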)
[4] = general cell-killing toxicity readout – plate reader, dry powder samples, cytotoxicity control for PAX8 inhibitor project, dose response (AID 743021)
[5] = IGROV1 cell killing – plate reader, dry powder samples, PAX8 inhibitor project, dose response (AID 743043);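 also: more negative means fewer viable cells or more cytotoxicity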
[6] = OVCAR-3 cell viability loss – plate reader, dry powder samples, PAX8 inhibitor project, dose response (AID 743044); conditions: max activity: at 35 µM, active compounds read low unless noted
[7] = toxicity toward immortalized ovarian surface epithelium – cell-based, plate reader, dry powder samples, cytotoxicity control for PAX8 inhibitor project, dose response (AID 743045);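 also: 0% = neutral control median and -100% = positive control median; more negative values mean more cell killing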
[8] = A2780 cell killing – plate reader, dry powder samples, cytotoxicity control, dose response (AID 743046);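 also: 0% = neutral control wells and -100% = cytotoxic reference compound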
[9] = OVCAR8 cell viability loss – plate reader, dry powder samples, PAX8 project, dose response (AID 743197)

Measured: max activity

C[C@H]1CN([C@@H](C)CO)C(=O)c2cc(NS(=O)(=O)c3ccc(Cl)cc3)ccc2O[C@H]1CN(C)Cc1ccc(Cl)c(Cl)c1
inactive: [1] | [2] | [3] | [4] | [5] | [6] -29.6% | [7] | [8]

C[C@@H]1CN([C@@H](C)CO)C(=O)c2c(c3ccccc3n2C)-c2ccccc2CO[C@H]1CN(C)S(=O)(=O)c1cccc(F)c1
inactive: [1] | [2] | [3] | [4] | [5] | [6] -19.9% [at 16 µM, active compounds read low] | [7] | [8]

COCCNC(=O)C[C@@H]1C[C@H]2c3cc(NC(=O)Nc4ccc(C(F)(F)F)cc4)ccc3O[C@H]2[C@H](CO)O1
inactive: [1] | [2] | [3] | [4] | [5] | [6] -18.8% | [7] | [8]

C[C@@H]1CN([C@@H](C)CO)C(=O)Cc2cc(NC(=O)Nc3ccc(C(F)(F)F)cc3)ccc2O[C@H]1CN(C)C(=O)Nc1ccc(C(F)(F)F)cc1
inactive: [1] | [2] | [3] | [4] | [5] | [6] -32.2% | [7] | [8]

C[C@@H]1CCCCO[C@@H](CN(C)Cc2ccc(Cl)c(Cl)c2)[C@H](C)CN([C@H](C)CO)C(=O)c2cc(NC(=O)Nc3ccc(F)cc3)ccc2O1
inactive: [1] | [2] | [3] | [4] | [5] | [6] -37% | [7] | [8]

COc1ccc(CN(C)C[C@@H]2OCCCC[C@@H](C)Oc3ccc(NC(=O)Nc4ccc(C(F)(F)F)cc4)cc3C(=O)N([C@@H](C)CO)C[C@H]2C)cc1
inactive: [1] | [2] | [3] | [4] | [5] | [6] -5.22% [at 16 µM, active compounds read low] | [7] | [8]

C[C@H](CO)N1C[C@H](C)[C@H](CN(C)C(=O)c2ccccc2)OCCCC[C@H](C)Oc2ccc(NC(=O)Nc3ccc(C(F)(F)F)cc3)cc2C1=O
inactive: [1] | [2] | [3] | [4] | [5] | [6] 16.6% [at 0.5 µM, active compounds read low] | [7] | [8]

C[C@@H]1CN([C@@H](C)CO)C(=O)c2cc(NS(=O)(=O)c3ccc(F)cc3)ccc2O[C@@H]1CN(C)Cc1ccc(C(F)(F)F)cc1
inactive: [1] | [2] | [3] | [4] | [5] | [6] -27.7% | [7] | [8]

Cc1ccc(S(=O)(=O)N(C)C[C@@H]2OCCCC[C@H](C)Oc3ccc(NS(=O)(=O)c4ccc(F)cc4)cc3C(=O)N([C@H](C)CO)C[C@H]2C)cc1
inactive: [1] | [2] | [3] | [4] | [5] | [6] -6.55% | [7] | [8]

C[C@H](O)C#Cc1ccc2c(c1)O[C@H](CN(C)Cc1ccc(-c3ccccc3)cc1)[C@H](C)CN([C@@H](C)CO)S2(=O)=O
inactive: [1] | [2] | [3] | [4] | [5] | [6] 54.2% [at 0.5 µM, active compounds read low] | [7] | [8]

Cc1ccc(S(=O)(=O)Nc2ccc3c(c2)C(=O)N([C@@H](C)CO)C[C@H](C)[C@H](CN(C)Cc2ccc(C(F)(F)F)cc2)OCCCC[C@@H](C)O3)cc1
inactive: [1] | [2] | [3] | [4] | [5] | [6] 9.21% | [7] | [8]

C[C@@H]1CN([C@H](C)CO)C(=O)c2c(c3ccccc3n2C)-c2ccccc2CO[C@@H]1CN(C)S(=O)(=O)c1ccc(C(F)(F)F)cc1
inactive: [1] | [2] | [3] | [4] | [5] | [6] -18.1% [at 16 µM, active compounds read low] | [7] | [8]

C[C@@H]1CN([C@H](C)CO)C(=O)c2cc(NC(=O)c3ccccc3)ccc2O[C@@H](C)CCCCO[C@H]1CN(C)Cc1ccc(C(F)(F)F)cc1
inactive: [1] | [2] | [3] | [4] | [5] | [6] -5.41% [at 0.5 µM, active compounds read low] | [7] | [8] | [9]

C[C@@H]1CCCCO[C@H](CN(C)Cc2ccc3c(c2)OCO3)[C@@H](C)CN([C@@H](C)CO)C(=O)c2cc(NS(=O)(=O)c3ccc(Cl)cc3)ccc2O1
inactive: [1] | [2] | [3] | [4] | [5] | [6] -40.7% [at 16 µM, active compounds read low] | [7] | [8]

C[C@H](CO)N1C[C@H](C)[C@@H](CN(C)Cc2ccc(Cl)c(Cl)c2)OCCCC[C@H](C)Oc2ccc(NC(=O)Nc3ccc(C(F)(F)F)cc3)cc2C1=O
inactive: [1] | [2] | [3] | [4] | [5] | [6] 35.5% [at 2.1 µM, active compounds read low] | [7] | [8] | [9]

C[C@@H]1CCCCO[C@@H](CN(C)Cc2ccc(C(F)(F)F)cc2)[C@H](C)CN([C@@H](C)CO)C(=O)c2cc(NS(=O)(=O)c3ccccc3)ccc2O1
inactive: [1] | [2] | [3] | [4] | [5] | [6] 11.3% [at 2.1 µM, active compounds read low] | [7] | [8] | [9]

C[C@H](CO)N1C[C@H](C)[C@H](CN(C)Cc2ccc(C(F)(F)F)cc2)Oc2ccc(NS(=O)(=O)c3ccc(F)cc3)cc2CC1=O
inactive: [1] | [2] | [3] | [4] | [5] | [6] 12.3% [at 16 µM, active compounds read low] | [7] | [8]

C[C@@H]1CCCCO[C@H](CN(C)Cc2ccc(Cl)c(Cl)c2)[C@@H](C)CN([C@@H](C)CO)C(=O)c2cc(NS(=O)(=O)c3ccc(Cl)cc3)ccc2O1
inactive: [1] | [2] | [3] | [4] | [5] | [6] -6.91% [at 4.2 µM, active compounds read low] | [7] | [8] | [9]

C[C@@H]1CN([C@H](C)CO)C(=O)c2c(c3ccccc3n2C)-c2ccccc2CO[C@H]1CN(C)C(=O)Nc1cccc(C(F)(F)F)c1
inactive: [1] | [2] | [3] | [4] | [5] | [6] -25.5% [at 16 µM, active compounds read low] | [7] | [8]

C[C@@H]1CCCCO[C@@H](CN(C)Cc2ccc(Cl)c(Cl)c2)[C@H](C)CN([C@@H](C)CO)C(=O)c2cc(NS(=O)(=O)c3ccccc3)ccc2O1
inactive: [1] | [2] | [3] | [4] | [5] | [6] -34.1% [at 0.26 µM, active compounds read low] | [7] | [8]

COc1ccc(S(=O)(=O)N(C)C[C@H]2Oc3ccc(NC(=O)Nc4ccc(C(F)(F)F)cc4)cc3CC(=O)N([C@H](C)CO)C[C@@H]2C)cc1
inactive: [1] | [2] | [3] | [4] | [5] | [6] 26.7% [at 16 µM, active compounds read low] | [7] | [8] | [9]

C[C@@H]1CN([C@@H](C)CO)S(=O)(=O)c2ccc(C#Cc3ccc(F)cc3)cc2O[C@H]1CN(C)C(=O)NC1CCCCC1
inactive: [1] | [2] | [3] | [4] | [5] | [6] -9.84% | [7] | [8] | [9]

O=C(C[C@@H]1C[C@H]2c3cc(NC(=O)Nc4ccc(C(F)(F)F)cc4)ccc3O[C@H]2[C@H](CO)O1)NCCc1ccccc1
inactive: [1] | [2] | [3] | [4] | [5] | [6] 13% | [7] | [8] | [9]

C[C@H]1CCCCO[C@H](CN(C)Cc2ccc(Cl)c(Cl)c2)[C@@H](C)CN([C@@H](C)CO)C(=O)c2cc(NC(=O)Nc3ccccc3)ccc2O1
inactive: [1] | [2] | [3] | [4] | [5] | [6] -18.6% | [7] | [8]

COc1ccc(S(=O)(=O)Nc2ccc3c(c2)C(=O)N([C@H](C)CO)C[C@@H](C)[C@H](CN(C)S(=O)(=O)c2ccc(F)cc2)OCCCC[C@H](C)O3)cc1
inactive: [1] | [2] | [3] | [4] | [5] | [6] -24.5% | [7] | [8]

O=C(Nc1cccc(F)c1)N[C@@H]1CC[C@@H](CCNS(=O)(=O)c2cccc(Cl)c2)O[C@@H]1CO
inactive: [1] | [2] | [3] | [4] | [5] | [6] -20.4% [at 0.5 µM, active compounds read low] | [7] | [8] | [9]

C[C@H]1CCCCO[C@H](CN(C)C(=O)Nc2ccc(F)cc2)[C@@H](C)CN([C@@H](C)CO)C(=O)c2cc(NC(=O)Nc3ccc(C(F)(F)F)cc3)ccc2O1
inactive: [1] | [2] | [3] | [4] | [5] | [6] 8.44% [at 16 µM, active compounds read low] | [7] | [8]

C[C@H](CO)N1C[C@H](C)[C@@H](CN(C)Cc2ccc(Oc3ccccc3)cc2)OCc2ccccc2-c2c(n(C)c3ccccc23)C1=O
inactive: [1] | [2] | [3] | [4] | [5] | [6] 1.33% | [7] | [8] | [9]
